In PubChem BioAssay (EPA / NIEHS) one finds outcome and AC50 data, which are given here for 13 compounds.

As usually defined, the AC50 is the concentration at which the activity in the assay is half-maximal.

Assay [1] can be described thus: TOX21_p53_BLA_p2_viability: Viability Assessment in the Tox21 HCT-116 p53 Agonism Beta-lactamase Assay, Phase 2 (AID 2283591).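 Also: compound exposure lasted 16 h at 37 °C; actives lower the ATP signal meaning cytotoxicity.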 Put shortly:
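HCT-116 p53-bla cells (4000/well) rested 5 h at 37C, then received compounds in DMSO (217-fold dilution) for 16 h at 37C, 5% CO2. After the CCF4 read, CellTiter-Glo was added; ATP luminescence was read after 30 min at room temperature.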

For assay [2], the target named is Cellular tumor antigen p53 (Homo sapiens) (UniProt P04637). Nature of the assay: TOX21_p53_BLA_p2_ratio: Tox21 HCT-116 p53 Agonism Beta-lactamase Assay, Ratio, Phase 2 (AID 2283592). Summed up:
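In this cell-based reporter format, HCT116 cells were dosed with chemicals delivered from DMSO by 217-fold dilution and incubated 16 h at 37C. Emission at 460 and 530 nm after 2 h CCF4-AM loading provided the ratio, fitted upward versus DMSO.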

The nature of assay [3]: TOX21_p53_BLA_p3_viability: Viability Assessment in the Tox21 HCT-116 p53 Agonism Beta-lactamase Assay, Phase 3 (AID 2283593).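 Also: cells exposed to compound for 16 h before reading.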 Summed up:
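HCT-116 cells (4000/well) rested 5 h at 37C, then got DMSO compounds by pin tool (217-fold dilution) for 16 h at 37C, 5% CO2. After the bla read, CellTiter-Glo was added and luminescence read at 30 min, room temperature.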

Assay [4] deals with Cellular tumor antigen p53 (Homo sapiens) (UniProt P04637). Kind of assay: TOX21_p53_BLA_p3_ratio: Tox21 HCT-116 p53 Agonism Beta-lactamase Assay, Ratio, Phase 3 (AID 2283596). Put shortly:
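HCT116 p53-bla cells (4000/well) given compound in DMSO (217-fold dilution) after 5 h, incubated 16 h at 37C. CCF4-AM substrate 2 h at room temperature; 460/530 nm emission ratio, gain fitted against DMSO.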

Assay [5] is described as follows: TOX21_p53_BLA_p4_viability: Viability Assessment in the Tox21 HCT-116 p53 Agonism Beta-lactamase Assay, Phase 4 (AID 2283597).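 Also: hits lower the luminescence signal meaning cytotoxicity.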 Summed up: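 We seeded HCT116 p53 reporter cells at 4000/well and waited 5 h. We then added compounds in DMSO at a 217-fold dilution and incubated for 16 h. Viability was read as CellTiter-Glo luminescence after 30 min at RT.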
Assay [6] has as its target Cellular tumor antigen p53 (Homo sapiens) (UniProt P04637). Nature of the assay: TOX21_p53_BLA_p5_ratio: Tox21 HCT-116 p53 Agonism Beta-lactamase Assay, Ratio, Phase 5 (AID 2283599). Summed up:
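HCT-116 cells carrying a p53-inducible beta-lactamase reporter were seeded at 4000 cells/well and dosed after 5 h with compound in DMSO (217-fold dilution). After 16 h at 37C, CCF4-AM substrate was added for 2 h, and the 460/530 nm emission ratio was scored as gain-of-signal versus DMSO.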

For assay [7] the target is unchanged. Nature of the assay: TOX21_p53_BLA_p4_ratio: Tox21 HCT-116 p53 Agonism Beta-lactamase Assay, Ratio, Phase 4 (AID 2283601). Put shortly:
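HCT116 cells carrying an inducible beta-lactamase reporter were plated at 4000 cells/well, rested 5 h, then exposed to compounds in DMSO (217-fold dilution) for 16 h at 37C. CCF4-AM substrate was loaded 2 h at room temperature; 460/530 nm emission ratio scored gain-of-signal versus DMSO.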

Assay [8] concerns the target T1, Thyroid hormone receptor alpha (Rattus norvegicus) + Thyroid hormone receptor beta (Rattus norvegicus) (UniProt P18113+P63059). Nature of the assay: TOX21_TR_LUC_GH3_Agonist_Followup: Tox21 GH3 Thyroid Hormone Receptor Agonism Luciferase Follow-Up Assay (AID 2283939). Summed up:
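Rat GH3 cells (1,500/well) in serum-free assay medium, treated with 15-point series, 92 uM to 5 nM final, for 24 h at 37C. Luciferase via ONE-Glo luminescence; gain of signal fitted against DMSO, T3 positive control.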

For assay [9], the target named is THRA (gene 7067) (UniProt P10827). Kind of assay: TOX21_TRA_COA_Agonist_Followup_ratio: Tox21 Thyroid Hormone Receptor alpha Agonism through Coactivator Recruitment Follow-Up Assay, Ratio (AID 2283948; active = hit-call score of the fitted dose curve at least 0.9, where 1 is the maximum; inactive = score below 0.9). Put shortly: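 GST-TRa LBD 2.5 nM + 0.10% BSA + cpd; add fluorescein-SRC-2 200 nM, Tb-anti-GST 2 nM. TR-FRET ex 340, em 520/495 ratio. Norm: DMSO 0%, T3 100%; gain-of-signal fit.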

Assay [10] has as its target THRB (gene 7068) (UniProt P10828). Nature of the assay: TOX21_TRB_COA_Agonist_Followup_ratio: Tox21 Thyroid Hormone Receptor beta Agonism through Coactivator Recruitment Follow-Up Assay, Ratio (AID 2283963; active = hit-call score of the fitted dose curve at least 0.9, where 1 is the maximum; inactive = score below 0.9). Summed up: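 Agonism is measured as coactivator recruitment in a purified-protein TR-FRET format, using GST-TRβ LBD at 5.0 nM, fluorescein-SRC-2 peptide at 200 nM and Tb-labeled anti-GST antibody at 2 nM. Values are 520:495 nm ratios relative to DMSO (0%) and T3 (100%).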

The target in assay [11] is Retinoic acid receptor RXR-alpha (Homo sapiens) (UniProt P19793). Kind of assay: TOX21_TR_RXR_BLA_Agonist_Followup_ratio: Tox21 Thyroid Hormone Receptor beta Retinoid X Receptor alpha (RXRa) Agonism Beta-lactamase (BLA) Follow-Up Assay, Ratio (AID 2283968). Summed up:
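HEK293T RXRa-bla, qHTS; cpd 11-pt conc. in triplicate, 16 h 37C/5% CO2; CCF4-AM 2 h RT; ratio 460:530 nm; agonist direction vs DMSO; 9-cis retinoic acid as positive control.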

Assay [12] in a line: TOX21_TR_RXR_BLA_Agonist_Followup_viability: Viability Assessment in the Tox21 Thyroid Hormone Receptor beta Retinoid X Receptor alpha (RXRa) Agonism Beta-lactamase (BLA) Follow-Up Assay (AID 2283970). Put shortly:
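Cells: HEK293T RXRa-UAS-bla, 2,500/well; medium phenol red-free DMEM + 2% charcoal-stripped FBS; 16h, 37C/5% CO2; qHTS concentration series. Read: CellTiter-Glo luminescence (ATP); bidirectional fit, DMSO = baseline.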

Assay [13] is described as follows: TOX21_p53_BLA_p5_viability: Viability Assessment in the Tox21 HCT-116 p53 Agonism Beta-lactamase Assay, Phase 5 (AID 2283600). Put shortly:
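Compounds, pinned from DMSO at 217-fold dilution, were left on the cells for 16 h. The viability endpoint was ATP content measured by CellTiter-Glo luminescence, where falling signal reflects cytotoxicity.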

The target of assay [14] is T1, Thyroid hormone receptor alpha (Rattus norvegicus) + Thyroid hormone receptor beta (Rattus norvegicus). Nature of the assay: TOX21_TR_LUC_GH3_Antagonist_Followup: Tox21 GH3 Thyroid Hormone Receptor Antagonism Luciferase Follow-Up Assay (AID 2283942). Summed up:
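Rat pituitary GH3 cells with a TRα/TRβ-driven luciferase reporter, 5 h attachment, then 15 concentrations (92 uM to 5nM final) plus 1.0 nM T3 agonist, 24 h at 37C/5% CO2. ONE-Glo luminescence; signal change fitted against DMSO baseline.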

Assay [15] concerns the target THRA (gene 7067) (UniProt P10827). Kind of assay: TOX21_TRA_COA_Antagonist_Followup_ratio: Tox21 Thyroid Hormone Receptor alpha Antagonism through Coactivator Recruitment Follow-Up Assay, Ratio (AID 2283953). Summed up:
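520:495 nm emission ratio (excitation 340 nm) reports fluorescein-SRC-2 peptide recruitment to GST-TRα LBD by TR-FRET with Tb anti-GST antibody. Values were normalized to DMSO (0%) and T3 control wells (100%); loss of signal indicated antagonism.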

A short description of assay [16]: TOX21_TRB_BLA_Antagonist_Followup_viability: Viability Assessment in the Tox21 Thyroid Hormone Receptor beta Antagonism Beta-lactamase (BLA) Follow-Up Assay (AID 2283961). Summed up:
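Viability read as CellTiter-Glo ATP luminescence (loss of signal = cytotoxicity) in the same plates as the TRβ-bla readout. TRβ-LBD/GAL4 UAS-bla HEK293T cells were exposed to compounds, 11 concentrations in triplicate, for 18 h at 37C/5% CO2.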

Assay [17] has as its target THRB (gene 7068) (UniProt P10828). Nature of the assay: TOX21_TRB_COA_Antagonist_Followup_ratio: Tox21 Thyroid Hormone Receptor beta Antagonism through Coactivator Recruitment Follow-Up Assay, Ratio (AID 2283967). Summed up:
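Cell-free TR-FRET coactivator recruitment with GST-tagged TRβ LBD (5.0 nM) and fluorescein-labeled SRC-2 peptide (200 nM) detected by terbium anti-GST antibody (2 nM). The 520:495 nm emission ratio was normalized to DMSO (0%) and T3 (100%).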

The nature of assay [18]: TOX21_TR_RXR_BLA_Antagonist_Followup_viability: Viability Assessment in the Tox21 Thyroid Hormone Receptor beta Retinoid X Receptor alpha (RXRa) Antagonism Beta-lactamase (BLA) Follow-Up Assay (AID 2283979). Put shortly:
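RXRa-UAS-bla HEK293T cells seeded 2,500/well in phenol red-free DMEM with 2% charcoal-stripped FBS, attached 5 h, then exposed to compounds at 11 concentrations in triplicate for 16 h at 37C/5% CO2. Viability read by CellTiter-Glo ATP luminescence; bidirectional fit versus DMSO.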

Inconclusive results are not listed. Calls of active or inactive are those of the source. The calls were made as follows, unless noted: active = hit-call score of the fitted dose curve at least 0.9, where 1 is the maximum; inconclusive = response in the unintended direction; inactive = score below 0.9.

Sequence of Cellular tumor antigen p53 (Homo sapiens) (P04637 whole entry, looked up): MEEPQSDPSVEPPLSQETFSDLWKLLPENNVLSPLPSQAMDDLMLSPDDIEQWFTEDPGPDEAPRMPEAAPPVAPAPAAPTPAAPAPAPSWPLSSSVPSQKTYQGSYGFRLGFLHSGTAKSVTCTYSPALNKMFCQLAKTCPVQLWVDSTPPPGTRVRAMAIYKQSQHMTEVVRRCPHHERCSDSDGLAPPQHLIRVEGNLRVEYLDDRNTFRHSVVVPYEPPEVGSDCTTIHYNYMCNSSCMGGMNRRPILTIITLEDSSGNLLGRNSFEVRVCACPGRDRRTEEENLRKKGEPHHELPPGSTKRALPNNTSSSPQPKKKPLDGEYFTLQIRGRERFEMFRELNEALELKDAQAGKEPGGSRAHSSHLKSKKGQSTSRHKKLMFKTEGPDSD
Sequence of THRA (gene 7067) (P10827 whole entry, looked up, the tested form may be a part): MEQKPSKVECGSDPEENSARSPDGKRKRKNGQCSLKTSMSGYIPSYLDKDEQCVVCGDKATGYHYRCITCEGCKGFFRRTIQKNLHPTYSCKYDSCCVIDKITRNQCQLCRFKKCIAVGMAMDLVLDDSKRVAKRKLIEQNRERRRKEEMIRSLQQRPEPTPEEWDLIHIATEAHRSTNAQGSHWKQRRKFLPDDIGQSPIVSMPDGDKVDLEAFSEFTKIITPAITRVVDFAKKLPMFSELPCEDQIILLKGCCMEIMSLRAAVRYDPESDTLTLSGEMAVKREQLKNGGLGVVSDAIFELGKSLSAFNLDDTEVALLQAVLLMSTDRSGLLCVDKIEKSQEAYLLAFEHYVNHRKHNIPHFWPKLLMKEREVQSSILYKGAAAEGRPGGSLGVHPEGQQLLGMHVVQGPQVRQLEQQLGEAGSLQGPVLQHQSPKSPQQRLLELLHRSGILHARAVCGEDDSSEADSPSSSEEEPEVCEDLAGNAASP
Sequence of THRB (gene 7068) (P10828 whole entry, looked up, the tested form may be a part): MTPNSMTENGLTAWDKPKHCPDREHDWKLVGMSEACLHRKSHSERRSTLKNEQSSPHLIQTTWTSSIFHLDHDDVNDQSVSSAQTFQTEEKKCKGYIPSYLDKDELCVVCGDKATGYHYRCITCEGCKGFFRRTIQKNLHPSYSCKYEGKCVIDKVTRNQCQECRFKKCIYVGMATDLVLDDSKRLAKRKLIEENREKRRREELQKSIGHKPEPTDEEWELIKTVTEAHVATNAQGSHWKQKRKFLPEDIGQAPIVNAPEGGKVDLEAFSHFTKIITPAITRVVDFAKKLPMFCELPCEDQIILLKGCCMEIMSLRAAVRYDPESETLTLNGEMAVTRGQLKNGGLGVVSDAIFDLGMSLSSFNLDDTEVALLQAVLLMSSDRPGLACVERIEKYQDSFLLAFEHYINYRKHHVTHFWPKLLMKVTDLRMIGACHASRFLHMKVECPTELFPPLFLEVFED
Sequence of Retinoic acid receptor RXR-alpha (Homo sapiens) (P19793 whole entry, looked up): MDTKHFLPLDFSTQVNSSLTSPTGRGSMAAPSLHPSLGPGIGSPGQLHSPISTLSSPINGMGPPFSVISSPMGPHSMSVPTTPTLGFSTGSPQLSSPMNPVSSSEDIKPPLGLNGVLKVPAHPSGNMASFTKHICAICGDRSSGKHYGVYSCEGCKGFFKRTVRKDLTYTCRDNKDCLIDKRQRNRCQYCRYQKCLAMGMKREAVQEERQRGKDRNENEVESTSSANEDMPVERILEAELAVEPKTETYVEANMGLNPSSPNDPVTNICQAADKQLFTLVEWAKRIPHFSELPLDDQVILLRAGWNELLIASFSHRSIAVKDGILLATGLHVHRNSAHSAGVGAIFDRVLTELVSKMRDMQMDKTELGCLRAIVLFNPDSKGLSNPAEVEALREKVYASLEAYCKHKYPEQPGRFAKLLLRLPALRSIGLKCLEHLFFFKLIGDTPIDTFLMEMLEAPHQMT
T1 sequence (P63059 whole entry, looked up): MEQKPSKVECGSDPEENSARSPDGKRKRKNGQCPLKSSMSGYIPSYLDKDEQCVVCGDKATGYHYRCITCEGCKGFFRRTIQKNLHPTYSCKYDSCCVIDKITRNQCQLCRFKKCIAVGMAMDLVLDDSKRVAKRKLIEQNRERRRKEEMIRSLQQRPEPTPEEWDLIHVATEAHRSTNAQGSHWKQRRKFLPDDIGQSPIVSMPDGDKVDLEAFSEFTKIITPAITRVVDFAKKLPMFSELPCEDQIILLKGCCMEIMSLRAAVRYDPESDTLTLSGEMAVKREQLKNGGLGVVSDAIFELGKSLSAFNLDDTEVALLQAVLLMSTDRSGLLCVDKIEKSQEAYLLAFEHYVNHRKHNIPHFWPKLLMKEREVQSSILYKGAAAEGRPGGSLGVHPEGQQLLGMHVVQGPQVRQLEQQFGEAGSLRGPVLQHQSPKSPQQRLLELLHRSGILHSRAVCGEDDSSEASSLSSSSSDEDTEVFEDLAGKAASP
T1 sequence (P18113 whole entry, looked up): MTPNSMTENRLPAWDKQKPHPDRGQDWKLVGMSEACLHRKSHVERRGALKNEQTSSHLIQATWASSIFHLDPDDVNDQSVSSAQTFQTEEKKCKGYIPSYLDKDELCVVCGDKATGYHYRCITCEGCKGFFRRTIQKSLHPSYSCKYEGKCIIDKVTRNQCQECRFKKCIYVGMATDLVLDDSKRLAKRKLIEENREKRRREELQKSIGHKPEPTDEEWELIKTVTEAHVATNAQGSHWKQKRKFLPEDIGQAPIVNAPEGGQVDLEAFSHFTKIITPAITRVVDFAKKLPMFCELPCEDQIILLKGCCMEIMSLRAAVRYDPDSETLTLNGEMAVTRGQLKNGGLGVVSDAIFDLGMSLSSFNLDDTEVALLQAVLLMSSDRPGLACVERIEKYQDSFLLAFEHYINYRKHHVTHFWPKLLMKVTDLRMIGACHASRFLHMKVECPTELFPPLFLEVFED

Take `C#C[C@]1(O)CC[C@H]2[C@@H]3CCC4=C/C(=N/O)CC[C@@H]4[C@H]3CC[C@@]21CC`: the outcome in [1], in assay [2], in assay [3], in assay [4], in assay [6] and in assay [7] was inactive. For the same compound, in assay [5], the concentration at half-maximal activity (AC50) is 38.1 µM (active).
As for `COc1cc(C)c(/C=C/C(C)=C/C=C/C(C)=C/C(=O)O)c(C)c1C`, the compound was called inactive (in assay [1]; in assay [3]; in assay [4]; in assay [5]; in assay [7]; in the assay with THRA (gene 7067) [9]). For the same compound, the outcome (in the assay with THRB (gene 7068) [10]; in [12]) was inactive. Besides, the half-maximal activity concentration (AC50) in assay [2] was 33.4 µM (active); in assay [6], 36 µM (active); in assay [8], 767 nM (active); in [11], 593 nM (active).
On to `Cc1nnc(C(C)C)n1C1C[C@H]2CC[C@@H](C1)N2CC[C@@H](NC(=O)C1CCC(F)(F)CC1)c1ccccc1` (stereo partly drawn), for which the compound was classed as inactive in assay [1], in assay [2], in [3], in assay [4], in assay [5] and in assay [13].
Turning to `COc1ccc2nc(NC(=O)Nc3ccccc3)sc2c1`, the call in assay [1], in assay [2], in assay [3], in assay [4], in [5] and in assay [6] was inactive. Besides, the result (in assay [7]; in [14]; in the assay with THRA (gene 7067) [15]; in assay [16]; in the assay with THRB (gene 7068) [17]; in assay [18]) was inactive.
As for `OC[C@@H](O)[C@H](O)[C@H](O)[C@@H](O)CO`, the call in assay [1], in assay [2], in assay [3], in assay [4], in [5] and in assay [6] was inactive. Moreover, the outcome in [7] was inactive.
As for `CC(CN1CC(=O)NC(=O)C1)N1CC(=O)NC(=O)C1` (stereo not drawn), the call in assay [1], in assay [3], in assay [4] and in assay [5] was inactive. The AC50 in [2] is 8.6 µM (active); in assay [6], 8.51 µM (active); in assay [7], 8.89 µM (active).
Regarding `CCC(Oc1ccccc1)C(=O)N[C@@H]1C(=O)N2[C@@H]1SC(C)(C)[C@@H]2C(=O)O` (stereo partly drawn), the call in [1], in assay [2], in assay [3], in assay [4], in [5] and in [6] was inactive. Further, in assay [7], the outcome was inactive.
Turning to `CN1C[C@H](C(=O)N[C@]2(C)O[C@@]3(O)[C@@H]4CCCN4C(=O)[C@H](Cc4ccccc4)N3C2=O)C[C@@H]2c3cccc4[nH]cc(c34)C[C@H]21`, the outcome in assay [1], in [2], in [3], in assay [4], in assay [5] and in assay [6] was inactive. Further, the outcome in [7] was inactive.
`CCCN(CCC)C(=O)C(CCC(=O)OCCCN1CCN(CCOC(=O)Cc2c(C)n(C(=O)c3ccc(Cl)cc3)c3ccc(OC)cc23)CC1)NC(=O)c1ccccc1` (stereo not drawn): the result in assay [1], in assay [2], in [3], in assay [4], in assay [5] and in assay [6] was inactive. For the same compound, the result in [7] was inactive.
In the case of `Cc1ccc2c(Br)cc(Br)c(O)c2n1`, the compound was called inactive in assay [1], in assay [3], in [4] and in [6]. Moreover, the figures for the AC50 in [2], in [5] and in assay [7] were 40.4 µM (active), 16.8 µM (active) and 43 µM (active), respectively.
`CC(C)(C)c1ccc(C(=O)CCCN2CCC(OC(c3ccccc3)c3ccccc3)CC2)cc1`: the compound was called inactive in [1], in [2], in assay [5] and in assay [13]. The concentration at half-maximal activity (AC50) in assay [3] was 31.1 µM (active); in [4] it was 34.6 µM (active).
As for `C[C@H](CN1CCCC1)C(=O)c1ccc(C(F)(F)F)cc1`, the compound was classed as inactive in [1], in assay [2], in assay [3], in [4], in assay [5] and in [13].
As to `CC[C@H](NC(C)C)[C@H](O)c1ccc(O)c2[nH]c(=O)ccc12`, the call in [1], in assay [2], in [3], in assay [4], in [5] and in assay [6] was inactive. Besides, in assay [7], the result was inactive.
